# Rows were chosen to be rich in hits. Some 2.2% of all compounds tested hit in one or more screens of this group.
# Platelet DG rel: inhibitors of platelet dense granule secretion, primary screen, cell-based, MLPCN, human platelets; human platelet-rich plasma, SFLLRN dense granule ATP release, luminescence; 0.22% of 300,000 active; inhibition, %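 (compounds screened at 7.5 µM in platelet-rich plasma)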; AID 1663, 2009;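 active = mean replicate score, as percent of positive control, at or above 50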
# HIF activator: HIF pathway transcriptional activators, primary screen, cell-based, U2OS HRE-luciferase, luminescence; activation, % at 7.5 µM (by protocol); AID 1910, 2009; 0.32% of 300,000 active; U2OS HRE-luciferase reporter; normalized: DMSO 0%, desferrioxamine 100%;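 active = mean activation of at least 10% of the iron chelator positive control signal, with at least half of replicates also reaching 10%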
# VLA-4 inh: inhibition in human VLA-4 binding assay, primary screen, VLA-4 allosteric modulator project, MLPCN library, flow cytometry, VLA-4 expressing cells; inhibition, % (about 7 µM as worked out from the volumes in the protocol); 0.2% of 330,000 active; Integrin alpha-4 (Homo sapiens), P13612; ligand binding flow cytometry; AID 2557, 2010; in the data active = inhibition above about 50%
# CHT block: inhibitors of human choline transporter CHT; AID 488975, 2010; B-score at 10 µM; CHT-expressing cells, membrane potential dye, choline response; stronger effect = lower value; 0.86% of 310,000 active;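 active = B-score over 3 SD under the library average, and starting fluorescence ratio not unusually high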;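 note: choline stimulus applied at its EC90 after an EC20 pre-addition; B-score computed on integrated fluorescence ratio after choline addition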
# CHT PAM: CHT positive allosteric modulators, primary screen, cell-based, membrane potential dye, choline EC20 | High affinity choline transporter 1 (Homo sapiens), Q9GZV3 | CHT-expressing cells; stronger effect = higher value; LV-AA mutant CHT in HEK293 cells | B-score at 10 µM | 0.49% of 310,000 active | AID 488977, 2010;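 active = initial fluorescence not abnormally high and integrated response B-score, plate-corrected, over 3 SD above library mean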
# AI-2 QS mod: Vibrio harveyi AI-2 quorum sensing modulators, primary screen, JMH597 strain, luminescence/OD600 ratio | Vibrio harveyi JMH597 AI-2 luminescence/OD600 ratio, 9 h; stronger effect = lower value; strain lacks LuxN and CqsS sensors; 0 = neutral-control median | activity change, % at 7.5 µM | 0.4% of 300,000 active | AID 2094, 2009; in the data active = activity change below about -75%, passing the limit was not always enough;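 note: luminescence divided by OD600 gain over 9 h not by final OD600 alone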
# CHT inh conf: CHT inhibitors, confirmation, cell-based, membrane potential dye, duplicate; CHT activity remaining % of control (stronger effect = lower value), % at 10 µM; 70% of 2,400 active; shares compounds with CHT block; CHT-expressing cells, choline membrane potential dye; LV-to-AA substituted CHT, HEK293 cells;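 active = choline transporter activity left, mean of duplicates at 10 µM, below buffer-only control mean minus 3 SD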;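 note: depolarization triggered by choline at its EC90 following an EC20 pre-addition; 0% = hemicholinium-3 full block and 100% = buffer-only control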
# HEK293 CHT ctr: membrane potential effects in parental HEK293, counter-screen for CHT inhibitor project, cell-based, membrane potential dye; membrane potential ratio readout (active if shifted either direction beyond buffer ±3SD; no single direction) at 10 µM; 4% of 2,400 active; choline response; active = decrease or increase beyond buffer ±3SD; AID 493222, 2011; shares compounds with CHT block;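 note: parental cells lack the transporter so any hit is non-specific; ratio is peak minus trough fluorescence over baseline after EC90 choline challenge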
# Starred values were filed as active, the others as inactive; i = inactive; / = no result given.
SMILES,Platelet DG rel,HIF activator,VLA-4 inh,CHT block,CHT PAM,AI-2 QS mod,CHT inh conf,HEK293 CHT ctr
O=c1[nH]c(C(F)(F)F)nc2ccccc12,3,0,-3,-5.1*,i,47,i,i
O=C(Nc1ccc2c(c1)OCCO2)c1ccc(S(=O)(=O)N2CCCCC2)cc1,3,1,-4,-6.1*,i,21,i,i
COCCNC(=O)CN1CCN(S(=O)(=O)c2ccc3c(c2)CCCC3)CC1,/,/,-4,/,/,/,/,/
CCN1CCn2c3c(c4cc(Cl)ccc42)CCCC31 (stereo not drawn),4,0,13,-5.8*,i,24,70%*,i
CCOc1ccc(/C=C2\SC(=S)N(NS(=O)(=O)c3ccccc3)C2=O)cc1OC,8,0,7,-5.8*,i,50,56%*,i
COC(=O)CN1C(=O)[C@H]2[C@@H](c3ccc(C)o3)N3C(=O)CN(CC4CC4)C(=O)[C@@]3(C)[C@H]2C1=O,9,1,16,i,i,9,/,/
CCCCCn1c(=O)c(F)cn(Cc2ccc(OC)c([N+](=O)[O-])c2)c1=O,8,0,-2,-7.6*,i,18,54%*,i
O=C(Nc1ccccc1OC(F)F)c1cccc(S(=O)(=O)N2CCCC2)c1,-13,0,13,-5.1*,i,8,56%*,i
O=C(Nc1ccccc1)c1ccc(=O)n(Cc2ccc(F)c(F)c2)c1,-6,0,16,-6.4*,i,-3,i,i
CN(C)c1ccc(/C=C2/NC(=O)NC2=O)cc1,1,0,5,i,i,12,/,/
O=C(N/N=C/c1ccc(Cl)cc1Cl)c1ccncc1,7,-2,4,i,i,8,/,/
Cc1ccc(O)c(NC(=O)C2CC(c3cccc(Br)c3)=NO2)c1 (stereo not drawn),-3,0,35,i,i,/,/,/
O=C(O)c1[nH]c2ccc(Cl)cc2c1CC(=O)N1CCN(c2ccccc2)CC1,-3,0,4,-7.6*,i,5,36%*,i
Cc1cccc(C(=O)Nc2scc(-c3ccc(Br)cc3)c2C(=O)O)c1,-4,-1,0,i,i,7,/,/
CC(C)n1cnc2c(N(C)c3cccc(Cl)c3)nc(N(CCO)CCO)nc21,2,0,1,-6.6*,i,11,52%*,i
Cc1nc(-c2cccnc2)sc1C(=O)Nc1ccc(C(F)(F)F)cc1,-2,0,12,i,i,1,/,/
COc1ccc(NC(=O)c2ccc3c(c2)C(=O)N(Cc2cccnc2)C3=O)cc1,15,-1,4,i,i,11,/,/
CC(OC(=O)CCN=C1NS(=O)(=O)c2ccccc21)C(=O)NCc1ccccc1 (stereo not drawn),/,0,5,i,i,17,/,/
O=C(Cc1ccccc1F)c1ccc(O)cc1O,-9,0,1,-6.2*,i,-3,45%*,i
O=C(CN1CCCCC1)N1CCc2ccccc21,-1,0,3,i,i,11,/,/
COc1ccc(Cn2cnc3c([N+](=O)[O-])c(C)c(C)cc32)cc1,0,0,18,-9.4*,i,18,34%*,i
CCN1CCN(c2ccccc2NC(=O)c2ccc(-n3cccn3)cc2)CC1,/,/,-9,/,/,/,/,/
Cc1ccccc1OCCn1c(C)nc2ccccc21,1,2,15,-5.2*,i,8,i,i
Cc1cc(C(=O)NCc2ccc(F)cc2)c2ccccc2n1,-3,1,-6,i,i,0,/,/
Cc1cccc2nc(CSc3nnc4ccccn34)cn12,9,1,-1,i,i,10,/,/
SMILES,Platelet DG rel,HIF activator,VLA-4 inh,CHT block,CHT PAM,AI-2 QS mod,CHT inh conf,HEK293 CHT ctr
CC(C)c1nnc(NC(=O)c2nc(S(=O)(=O)Cc3ccc(F)cc3)ncc2Cl)s1,-19,-1,16,-6.2*,i,-3,19%*,i
O=[N+]([O-])c1ccc(N2CCCCC2)nc1,7,1,-8,-5.8*,i,0,60%*,i
O=C(c1ccco1)N1CCN(C(=O)c2cc3sccc3n2Cc2ccccc2)CC1,5,0,2,-5.9*,i,1,i,i
Cc1ccc(N(C)S(=O)(=O)c2cc(-c3cnc(C4CC4)o3)ccc2C)cc1,1,0,-102,i,i,11,/,/
O=C(O)CC1=C(Nc2ccccc2)C(=O)N(c2ccccc2)C1c1ccc(F)cc1 (stereo not drawn),-9,1,-2,-6.4*,i,7,32%*,i
COc1ccc(-c2nc(-c3ccccn3)ncc2S(C)(=O)=O)cc1,2,0,-4,i,i,29,/,/
CSc1ccc(CNCCCSc2ncccn2)cc1,7,1,5,-5.6*,i,-9,i,i
CCCC(=O)NC(c1cccs1)c1cc([N+](=O)[O-])c2cccnc2c1O (stereo not drawn),-8,-33,20,i,i,-26,/,/
NC(=O)c1cc([N+](=O)[O-])c(Cl)cc1NCc1cccnc1,/,/,22,i,i,/,/,/
Cc1cc(OC(C)C(=O)NCCN2CCOCC2)c2c(C)cc(=O)oc2c1 (stereo not drawn),-5,0,-3,i,i,20,/,/
Cc1[nH]n2c(=O)cc(C(C)C)nc2c1-c1ccccc1,-1,0,24,-5.2*,i,18,i,i
COc1ccc(CC(=O)OCC(=O)Nc2cccc(Cl)c2)cc1,-6,-1,11,i,i,-71,/,/
